Reference: PubChem BioAssay (NCATS)
Values joined by “and” are separate entries in the source; they are usually repeats but may differ in a detail not shown here. Equal values may be shown once. Unmarked numbers belong to inactive results. Inconclusive results are not listed. A call without a number means that no potency is given here. Active and inactive are the calls of the source. Unless noted, calls follow the shape of the dose curve; as a rule, active = well fitted curve in the direction sought with a large enough effect; inconclusive = small, poorly fitted or top-dose-only effect, or another doubt; inactive = no such curve, though single readings can be large; an effect the other way counts as inactive or inconclusive.

Columns and labels:
[1] = biological target: Protein phosphatase 1D (Homo sapiens) (UniProt O15297); experiment: RapidFire Mass Spectrometry qHTS Assay for Modulators of WT P53-Induced Phosphatase 1 (WIP1) (AID 1347424); also: series mostly up to about 63 µM
Sequence of Protein phosphatase 1D (Homo sapiens) (O15297 whole entry, looked up): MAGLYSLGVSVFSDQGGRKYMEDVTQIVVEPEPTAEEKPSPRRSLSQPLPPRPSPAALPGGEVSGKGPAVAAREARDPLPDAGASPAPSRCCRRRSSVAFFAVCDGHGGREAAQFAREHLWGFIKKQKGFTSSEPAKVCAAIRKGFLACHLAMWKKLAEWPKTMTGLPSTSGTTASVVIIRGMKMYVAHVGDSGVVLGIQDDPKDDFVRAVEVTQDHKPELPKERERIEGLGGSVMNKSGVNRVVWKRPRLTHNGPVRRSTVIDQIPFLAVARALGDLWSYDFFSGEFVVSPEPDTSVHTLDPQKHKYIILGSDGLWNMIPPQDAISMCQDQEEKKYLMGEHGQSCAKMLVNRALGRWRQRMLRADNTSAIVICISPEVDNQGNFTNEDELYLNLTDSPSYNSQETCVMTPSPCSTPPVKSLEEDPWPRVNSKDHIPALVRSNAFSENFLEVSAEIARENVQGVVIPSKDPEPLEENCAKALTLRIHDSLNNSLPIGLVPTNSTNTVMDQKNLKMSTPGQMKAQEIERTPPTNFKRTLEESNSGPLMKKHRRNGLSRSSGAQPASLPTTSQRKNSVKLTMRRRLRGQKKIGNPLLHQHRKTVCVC
Procedure, shortened: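 RapidFire MS readout of dephosphorylated VEPPL-S-QETFS product, with 1 uM isotope-labelled peptide standard. Reaction: 10 nM WIP1, 2 uM phosphopeptide substrate, 5 min, room temperature, after 1 h compound preincubation; stopped with 0.5% formic acid.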

[2] = biological target: Protein phosphatase 1D (Homo sapiens) (UniProt O15297); experiment: Rhodamine-PBP qHTS Assay for Modulators of WT P53-Induced Phosphatase 1 (WIP1) (AID 1347425)
Procedure, shortened: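 Read-out: Rhodamine-PBP fluorescence (ex 525/em 598 nm) for released Pi, read each minute for 11 min after adding 10 uM VEPPL-pS-QETFS; signal taken as f1 minus pre-substrate f0. Enzyme 5 nM WIP1 with 1 hr room-temperature compound preincubation.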

[3] = Validation qHTS assay for inhibitors of Activation Induced Cytidine Deaminase (AID): UDG Counterscreen signal (AID 1347427)
Procedure, shortened: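 Fluorescence at 560 nm excitation, 665 nm emission reports UDG signal after 250 mM NaOH (2x) addition and 30 min. Enzymes (AID 1 uM, UDG 2 U/mL, at 4/3x) preincubated 10 min with compound, then 4 h with 4x 250 nM DJC20/DJC23 substrate at room temperature.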

[4] = biological target: Single-stranded DNA cytosine deaminase (Homo sapiens) (UniProt Q9GZX7); experiment: Validation qHTS assay for inhibitors of Activation Induced Cytidine Deaminase (AID): AID signal (AID 1347429)
Sequence of Single-stranded DNA cytosine deaminase (Homo sapiens) (Q9GZX7 whole entry, looked up): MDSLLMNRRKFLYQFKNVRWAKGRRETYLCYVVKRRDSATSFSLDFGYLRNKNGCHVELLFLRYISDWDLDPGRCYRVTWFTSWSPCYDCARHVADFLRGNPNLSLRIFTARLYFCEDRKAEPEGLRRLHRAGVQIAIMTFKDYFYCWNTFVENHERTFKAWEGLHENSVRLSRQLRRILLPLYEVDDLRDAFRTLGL
Procedure, shortened: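 Compounds (final up to 114 uM) preincubated with AID plus UDG; 250 nM DJC20/DJC23 substrate mix (4x stock) added, 4 hr at room temperature, then NaOH, 30 min. Read 1 fluorescence at 540 nm excitation, 590 nm emission.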

[5] = Primary qHTS for inhibitors of La Crosse Virus (LACV) - induced cell death in SH-SY5Y cells (AID 1508616);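 also: top concentration of the series differs between compounds; higher means more rescue of cells from virus-induced death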
Procedure, shortened: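 Rescue of virus-induced death was read as ATPLite luminescence after 6 days at 37C, scaled between DMSO wells with LACV and without virus. Cells were SH-SY5Y, 6000/well, infected at 0.01 MOI after compound addition.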

[6] = biological target: Calcium and integrin-binding protein 1 (Homo sapiens) (UniProt Q99828); experiment: Validation qHTS for Identification of Calcium Integrin Binding protein 1 (CIB1) Competitor (AID 1508618)
Sequence of Calcium and integrin-binding protein 1 (Homo sapiens) (Q99828 whole entry, looked up): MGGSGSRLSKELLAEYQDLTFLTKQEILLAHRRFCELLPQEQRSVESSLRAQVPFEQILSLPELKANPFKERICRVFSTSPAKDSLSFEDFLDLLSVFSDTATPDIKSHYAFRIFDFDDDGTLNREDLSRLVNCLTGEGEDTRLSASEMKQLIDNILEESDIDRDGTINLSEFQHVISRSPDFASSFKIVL
Procedure, shortened: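 CIB1-GST (1 uM final) in 5 mM HEPES pH 7.4, 125 mM NaCl, 5 mM CaCl2, 0.01% Tween20 was preincubated 15 min at room temperature with compound (up to 114 uM), then FITC-alphaIIb peptide (100 nM) added for 15 min; fluorescence polarization read.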

[7] = biological target: Calcium and integrin-binding protein 1 (Homo sapiens) (UniProt Q99828); experiment: Primary qHTS for Identification of Calcium Integrin Binding Protein 1 (CIB1) Competitor (AID 1508620);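 also: GST tagged CIB1 binding a fluorescein labelled alphaIIb integrin peptide tracer; top concentration of the series differs between compounds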
Procedure, shortened: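 Fluorescence polarization competition: GST-tagged CIB1 (1 uM final) preincubated with compound 15 min at room temperature, then FITC-labelled alphaIIb peptide (100 nM final) added. After 15 min at room temperature, polarization read at Ex 480/Em 540.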

[8] = Primary qHTS for small molecule stabilizers of the endoplasmic reticulum resident proteome: Secreted ER Calcium Modulated Protein (SERCaMP) assay (AID 1508630)
Procedure, shortened: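 The SH-SY5Y reporter protocol was run at 3 concentrations up to 38.3 uM (primary) or 11 concentrations (follow-up): 16 h compound, 100 nM thapsigargin for 4 h, then extracellular luciferase luminescence.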

[9] = A High-Content qHTS Against Drug Library for the Identification of Small Molecules that Inhibit DYT1 Early Onset Primary Dystonia-Associated Cell Pathology (AID 1645839; calls by dose curve; also: series mostly up to about 46 µM)
Procedure, shortened: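 Cells were seeded and left for 24 h, then dosed with compound alongside tetracycline induction of mutant EGFP-TorsinA. They were incubated for 48 h, fixed in 4% paraformaldehyde, permeabilized and imaged for mislocalization (%pathology) and cell count.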

[10] = biological target: Cytochrome P450 2D6 (Homo sapiens) (UniProt P10635); experiment: Cytochrome P450 family 2 subfamily D member 6 (CYP2D6) small molecule antagonists: luciferase biochemical (cell-free) qHTS assay (AID 1645840; active = well fitted curve in the direction sought with a large enough effect in the repeat runs; an effect the other way counts as inactive or inconclusive; also: nearly all actives have a fitted effect of over 55% in size; also: potency is read from the fitted curve at half-maximal effect; as to activity change, negative = inhibition: series mostly up to about 57 µM)
Sequence of Cytochrome P450 2D6 (Homo sapiens) (P10635 whole entry, looked up): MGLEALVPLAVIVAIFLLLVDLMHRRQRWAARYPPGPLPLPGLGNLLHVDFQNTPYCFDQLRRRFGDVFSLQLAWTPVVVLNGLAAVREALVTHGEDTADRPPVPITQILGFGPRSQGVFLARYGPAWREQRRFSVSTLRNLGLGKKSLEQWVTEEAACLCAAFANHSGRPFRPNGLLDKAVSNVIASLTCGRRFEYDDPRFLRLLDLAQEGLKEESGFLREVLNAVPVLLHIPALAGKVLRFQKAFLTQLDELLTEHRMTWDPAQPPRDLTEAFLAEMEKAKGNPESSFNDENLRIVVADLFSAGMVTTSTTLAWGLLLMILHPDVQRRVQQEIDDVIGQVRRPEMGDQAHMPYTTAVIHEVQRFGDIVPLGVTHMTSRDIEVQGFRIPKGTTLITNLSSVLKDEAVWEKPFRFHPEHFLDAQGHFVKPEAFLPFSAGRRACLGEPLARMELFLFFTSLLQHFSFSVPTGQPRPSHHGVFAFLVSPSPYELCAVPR
Procedure, shortened: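 P450-Glo CYP2D6 system: proluciferin substrate converted by enzyme to luciferin, read by luminescence proportional to activity. Enzyme-substrate mix with compound 10 min at room temperature, then NADPH regeneration 1 h before detection reagent.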

[11] = biological target: Cytochrome P450 2C9 (Homo sapiens) (UniProt P11712); experiment: Cytochrome P450 family 2 subfamily C member 9 (CYP2C9) small molecule antagonists: luciferase biochemical (cell-free) qHTS assay (AID 1645842; active = well fitted curve in the direction sought with a large enough effect in the repeat runs; an effect the other way counts as inactive or inconclusive; also: series mostly up to about 57 µM; nearly all actives have a fitted effect of over 55% in size)
Sequence of Cytochrome P450 2C9 (Homo sapiens) (P11712 whole entry, looked up): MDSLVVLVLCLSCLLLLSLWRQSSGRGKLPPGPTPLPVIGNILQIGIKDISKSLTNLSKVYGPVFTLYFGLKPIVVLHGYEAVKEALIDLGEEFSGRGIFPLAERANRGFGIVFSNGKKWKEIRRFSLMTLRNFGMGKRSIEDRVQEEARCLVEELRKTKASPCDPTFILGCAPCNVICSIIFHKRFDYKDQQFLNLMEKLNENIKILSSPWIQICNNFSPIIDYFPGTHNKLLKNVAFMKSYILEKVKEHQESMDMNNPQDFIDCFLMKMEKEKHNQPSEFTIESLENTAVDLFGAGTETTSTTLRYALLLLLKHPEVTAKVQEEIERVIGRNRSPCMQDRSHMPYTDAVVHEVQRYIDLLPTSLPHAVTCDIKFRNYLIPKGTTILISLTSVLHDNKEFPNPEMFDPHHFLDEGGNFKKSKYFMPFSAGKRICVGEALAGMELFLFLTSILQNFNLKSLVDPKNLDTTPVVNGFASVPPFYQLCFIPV
Procedure, shortened: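 P450-Glo CYP2C9 system: proluciferin substrate with enzyme in mix containing 0.4% BSA, 10 min at room temperature, then NADPH regeneration solution added and incubated 1 h at 37C. Detection reagent stopped reaction; luminescence read after 20 min as RLU.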

Papain (Carica papaya) = Papain (Carica papaya) (UniProt P00784); experiment: Primary qHTS assay for inhibitors of the protease papain (AID 1645873);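 also: papain turnover of Z-FR-AMC read as the AMC fluorescence gain over 10 min; series mostly up to about 50 µM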
Sequence of Papain (Carica papaya) (P00784 whole entry, looked up, the tested form may be a part): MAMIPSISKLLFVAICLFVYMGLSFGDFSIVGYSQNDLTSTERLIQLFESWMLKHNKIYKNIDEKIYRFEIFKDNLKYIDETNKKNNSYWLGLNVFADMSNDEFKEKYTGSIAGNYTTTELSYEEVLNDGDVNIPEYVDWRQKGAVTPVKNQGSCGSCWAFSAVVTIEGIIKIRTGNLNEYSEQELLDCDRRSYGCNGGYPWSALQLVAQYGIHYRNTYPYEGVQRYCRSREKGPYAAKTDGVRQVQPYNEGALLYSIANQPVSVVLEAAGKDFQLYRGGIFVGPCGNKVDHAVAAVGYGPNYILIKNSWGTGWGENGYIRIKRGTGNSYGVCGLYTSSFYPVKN

[12] = Primary qHTS for inhibitors of nuclear receptor binding SET domain protein 2 (NSD2) in an isogenic RCH-ACV NSD2 p.E1099K mutant (9B) (AID 1645876); also: nearly all actives have a fitted effect of over 70% in size; also: potency is read from the fitted curve at half-maximal effect
[13] = Primary qHTS for inhibitors of nuclear receptor binding SET domain protein 2 (NSD2) in an RCH-ACV wild type WT cells (2C) (AID 1645877); also: nearly all actives have a fitted effect of over 70% in size; also: potency is read from the fitted curve at half-maximal effect
[14] = qHTS to identify inhibitors of the type 1 interferon - major histocompatibility complex class I in skeletal muscle: primary screen against the NCATS Mechanism Interrogation Plate v5.0 (MIPE) Libary (AID 1347411); also: nearly all actives have a fitted effect of over 65% in size
Procedure, shortened: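 Luminescence from CRISPR HiBit-tagged endogenous HLA-B in human myoblasts reported MHC class I level after 24 h of IFN-beta (4 ng/ml) plus compound. Compounds ran as 11-point 1:3 series, top 46 uM final.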

[15] = biological target: Cytochrome P450 3A4 (Homo sapiens) (UniProt P08684); experiment: Cytochrome P450 family 3 subfamily A member 4 (CYP3A4) small molecule antagonists: luciferase qHTS assay (AID 1645841; active = well fitted curve in the direction sought with a large enough effect in the repeat runs; an effect the other way counts as inactive or inconclusive; also: nearly all actives have a fitted effect of over 45% in size)
Sequence of Cytochrome P450 3A4 (Homo sapiens) (P08684 whole entry, looked up): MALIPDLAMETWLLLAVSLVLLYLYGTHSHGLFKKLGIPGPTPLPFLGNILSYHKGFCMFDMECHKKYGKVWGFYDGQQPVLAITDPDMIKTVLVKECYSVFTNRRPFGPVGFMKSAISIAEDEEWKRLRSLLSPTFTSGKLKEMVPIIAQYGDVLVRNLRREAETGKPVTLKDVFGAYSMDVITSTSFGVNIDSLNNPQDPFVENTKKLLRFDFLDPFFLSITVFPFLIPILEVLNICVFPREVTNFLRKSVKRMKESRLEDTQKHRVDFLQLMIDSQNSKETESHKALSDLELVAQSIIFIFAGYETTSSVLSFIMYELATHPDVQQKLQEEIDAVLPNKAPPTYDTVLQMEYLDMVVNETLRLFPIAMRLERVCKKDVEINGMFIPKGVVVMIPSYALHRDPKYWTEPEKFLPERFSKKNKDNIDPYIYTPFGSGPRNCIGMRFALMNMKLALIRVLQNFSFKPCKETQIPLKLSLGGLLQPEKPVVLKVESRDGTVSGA
Procedure, shortened: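 P450-Glo CYP3A4 enzyme with proluciferin substrate preincubated 10 min with compound at room temperature, then NADPH regeneration 1 h. Luciferin detection reagent added for 20 min; luminescence recorded. Ketoconazole positive control.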

[16] = Counterscreen qHTS for small molecule stabilizers of the endoplasmic reticulum resident proteome: GLuc-NoTag assay (AID 1508627); also: series mostly up to about 76 µM
Procedure, shortened: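 Counterscreen line: SH-SY5Y-GLuc-NoTag. Seed, 5 h; compound, 19 h; thapsigargin 100 nM, 4 h; 37C/5% CO2. Readout: secreted GLuc luminescence, coelenterazine 0.07x final, no lysis.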

[17] = Confirmatory qHTS for small molecule stabilizers of the endoplasmic reticulum resident proteome: Secreted ER Calcium Modulated Protein (SERCaMP) assay (AID 1508628); also: series mostly up to about 76 µM; nearly all actives have a fitted effect of over 40% in size
Procedure, shortened: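 Reporter secretion upon ER calcium depletion (100 nM thapsigargin, 4 h, 37C) is measured as medium luminescence with coelenterazine, after 16 h compound pretreatment of SH-SY5Y-GLuc-SERCaMP cells; primary at three concentrations up to 38.3 uM, follow-up at 11 (up to 76.6 uM).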

## CCN(CC)C(C)CN1c2ccccc2Sc2ccccc21 (stereo not given)
[1]
  outcome: inactive
[2]
  outcome: inactive
[3]
  Potency: inactive
[4]
  Potency: inactive
[5]
  outcome: inactive
[6]
  outcome: inactive
[7]
  outcome: inactive
[8]
  Potency: inactive
[9]
  Potency: inactive
[10]
  Potency: 19.5 µM (active)
[11]
  Potency: inactive
Papain (Carica papaya)
  Potency: inactive
[12]
  Potency: inactive
[13]
  Potency: inactive

## C[C@H]1O[C@@H](n2cc(F)c(=O)[nH]c2=O)[C@H](O)[C@@H]1O
[14]
  Potency: inactive
[1]
  outcome: inactive
[2]
  outcome: inactive
[5]
  outcome: inactive
[6]
  outcome: inactive
[7]
  outcome: inactive
[8]
  Potency: inactive
[9]
  Potency: inactive
[10]
  Potency: inactive
[11]
  Potency: inactive
[12]
  Potency: 20.9 µM (active)
[13]
  Potency: 20.9 µM (active)

## CCN(CC)CCNC(=O)c1cc(Cl)c(N)cc1OC
[1]
  outcome: inactive
[2]
  outcome: inactive
[3]
  Potency: inactive
[4]
  Potency: inactive
[5]
  outcome: inactive
[6]
  outcome: inactive
[7]
  outcome: inactive
[8]
  Potency: inactive
[9]
  Potency: inactive
[10]
  Potency: 15.5 µM (active)
[15]
  outcome: inactive
[11]
  Potency: inactive
Papain (Carica papaya)
  Potency: inactive
[12]
  Potency: inactive
[13]
  Potency: inactive

## Cn1c(=O)c2c(ncn2CC2OCCO2)n(C)c1=O
[14]
  Potency: inactive
[1]
  outcome: inactive
[2]
  outcome: inactive
[5]
  outcome: inactive
[7]
  outcome: inactive
[9]
  Potency: inactive
[10]
  Potency: inactive
[11]
  Potency: inactive
[12]
  Potency: inactive
[13]
  Potency: inactive

## C[C@](N)(Cc1ccc(O)cc1)C(=O)O
[1]
  activity change, negative = inhibition: 3.41% [at 6.17 µM]
[2]
  activity change, negative = inhibition: -0.695% [at 4.81 µM]
[3]
  Potency: inactive
[4]
  Potency: inactive
[5]
  outcome: inactive
[6]
  outcome: inactive
[7]
  activity change, negative = inhibition: 5.16% [at 12.4 µM]
[8]
  Potency: inactive
[9]
  % pathology change, negative = correction: 14.7% [at 4.63 µM]
[10]
  activity change, negative = inhibition: 8.94% [at 4.83 µM]
[11]
  activity change, negative = inhibition: 1.65% [at 4.83 µM]
Papain (Carica papaya)
  Potency: inactive
[12]
  activity change, negative = viability loss: -3.71% [at 4.96 µM]
[13]
  outcome: inactive [at 4.96 µM]

## CCN(CC)CCOC(=O)C1(C2CCCCC2)CCCCC1
[1]
  outcome: inactive
[2]
  outcome: inactive
[3]
  Potency: inactive
[4]
  Potency: inactive
[5]
  outcome: inactive
[6]
  outcome: inactive
[7]
  outcome: inactive
[16]
  Potency: inactive
[17]
  Potency: inactive
[8]
  Potency: inactive
[9]
  Potency: inactive
Papain (Carica papaya)
  Potency: inactive
[12]
  Potency: inactive

## C[C@]12C[C@H](O)[C@H]3[C@@H](CCC4=CC(=O)CC[C@@]43C)[C@@H]1CC[C@@H]2C(=O)CO
[1]
  outcome: inactive
[2]
  outcome: inactive
[3]
  Potency: inactive
[4]
  Potency: inactive
[5]
  outcome: inactive
[6]
  outcome: inactive
[7]
  outcome: inactive
[8]
  Potency: inactive
[9]
  Potency: inactive
[10]
  Potency: inactive
Papain (Carica papaya)
  Potency: inactive

## CN(C)CCC=C1c2ccccc2CCc2ccccc21
[1]
  outcome: inactive
[2]
  outcome: inactive
[3]
  Potency: inactive
[4]
  Potency: inactive
[5]
  outcome: inactive
[6]
  outcome: inactive
[7]
  outcome: inactive
[17]
  Potency: inactive
[10]
  Potency: 5.49 µM (active) and 9.52 µM (active)
[11]
  Potency: inactive
Papain (Carica papaya)
  Potency: inactive
